Measurements reported in PubChem BioAssay.
Measured potencies and affinities stand elsewhere. Calls of active or inactive are those of the source. How the calls were made is not given here.

Target: Plasmodium falciparum protein kinase 6 (PK6, PF3D7_1337100) (UniProt Q8IDW1)
Assay: PfPK6 kinase inhibitors, biochemical, TCAMS library (AID 1159586)
Conditions: recombinant PfPK6, Kinase-Glo ATP depletion luminescence

Plasmodium falciparum protein kinase 6 (PK6, PF3D7_1337100), sequence (Q8IDW1 1-305): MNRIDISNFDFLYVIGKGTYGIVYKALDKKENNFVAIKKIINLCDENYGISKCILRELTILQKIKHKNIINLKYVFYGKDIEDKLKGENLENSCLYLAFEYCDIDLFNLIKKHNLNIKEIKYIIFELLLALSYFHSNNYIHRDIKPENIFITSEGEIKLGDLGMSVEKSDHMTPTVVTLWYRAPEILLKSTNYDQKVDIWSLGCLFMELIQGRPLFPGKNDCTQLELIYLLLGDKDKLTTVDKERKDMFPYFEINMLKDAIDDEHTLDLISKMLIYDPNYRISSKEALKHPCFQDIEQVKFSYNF

Row | Structure (SMILES) | outcome
1 | CC(=O)C=C1CC(=O)N(C[C@@H](O)[C@H]2O[C@@H]3OC(C)(C)O[C@@H]3[C@H]2O)c2ccccc2N1 | inactive
2 | O=C(Nc1cccc(-c2ccc(-c3nc4ccc(C(F)(F)F)cc4[nH]3)cc2)c1)c1ccoc1 | inactive
3 | Cc1cc(C2CCN(CCCCNC(=O)c3ccc(-c4ccc(C#N)cc4)cc3)CC2)c(C)cc1O | inactive
4 | CNC(=O)CSc1nnc(-c2ccc(C)cc2)c(-c2ccc(C)cc2)n1 | inactive
5 | CCN(CC)CCN(CCN(CC)CC)c1ccc(-c2nc3cc(Cl)c(Cl)cc3[nH]2)cc1 | inactive
6 | CN(C)CCOc1ccc(/C(=C(/CCCn2ccnc2)c2ccccc2)c2ccc(O)cc2)cc1 | inactive
7 | CC(C)c1ccc(Nc2nc(NCCc3cnc[nH]3)nc(NCc3ccccc3)n2)cc1 | inactive
8 | Cc1ccc(Oc2ccc(NC(=O)CNc3ccccc3N3CCCC3=O)cc2)cc1 | inactive
9 | CC1(C)N=C(N)N=C(N)N1OCCc1ccccc1 | inactive
10 | OC(COCc1ccc(-c2ccccc2)cc1)CN1CCCCC1 (stereo not given) | inactive
11 | COc1ccc(-c2csc(NC(=O)CCC(=O)O)n2)cc1OC | inactive
12 | CCCC(=O)Nc1ccc(OCCCN(Cc2ccccc2F)c2ccc(C#N)c(C(F)(F)F)c2)cc1 | inactive
13 | Cc1cccc2[nH]c(-c3ccc(-c4ccc(CNCc5ccc(CN)cc5)cc4)cc3)nc12 | inactive
14 | NC(N)=NC(=O)Nc1ccc(Cl)c(Cl)c1 | inactive
15 | COCCNCc1cccc(-c2ccccc2CN(C(=O)c2ccc3c(c2)OCO3)c2ccc(OC)cc2)c1 | inactive
16 | FC(F)(F)c1cccnc1N1CCC(Nc2nc3ccc(Cl)cc3[nH]2)CC1 | inactive
17 | c1ccc2c(Nc3ccc(Cc4ccc(Nc5c6ccccc6nc6ccccc56)cc4)cc3)c3ccccc3nc2c1 | inactive
18 | COc1cc(F)c2nccc([C@@H](O)CN3CC[C@H](NCc4ccc5c(n4)NC(=O)CS5)[C@H](F)C3)c2c1 | inactive
19 | COc1ccc(-c2nc(-c3ccc([N+](=O)[O-])cc3)no2)cc1OC | inactive
20 | N#Cc1ccc(-c2ccc(C(=O)NCCCCN3CCC(c4ccc5c(c4OCC(N)=O)CCCC5)CC3)cc2)cc1 | inactive

Row | Structure (SMILES) | outcome
21 | CC1CN(CC(O)Cn2c3ccc(Br)cc3c3cc(Br)ccc32)CC(C)O1 (stereo not given) | inactive
22 | N#Cc1cccc(C(=O)Nc2cccc(-c3cccc(CN4CCNCC4)c3)c2)c1 | inactive
23 | COCCNCc1cccc(C#Cc2cc3ncnc(Nc4ccc(OCc5cccc(F)c5)c(Cl)c4)c3s2)n1 | inactive
24 | Cc1cccc(-c2ccc3c(c2)CC(NCc2cccc(-n4ccnc4)c2)C3)c1 (stereo not given) | inactive
25 | Nc1nc(N)c2c(ccc3c2ccn3Cc2ccccc2)n1 | inactive
26 | COc1ccc(-c2cccc(NC(=O)c3cccc(Cl)c3)c2)cc1CN1CCC(O)CC1 | inactive
27 | Cc1cccc2[nH]c(-c3ccc(-c4cccc(CNCc5ccccc5)c4)cc3)nc12 | inactive
28 | FC(F)(F)c1ccc2nc(-c3ccc(-c4cccc(CN5CCC(CCN6CCCCC6)CC5)c4)cc3)[nH]c2c1 | inactive
29 | CN1CCC(C(=O)Nc2ccc(-c3ccc(-c4nc5ccccc5[nH]4)s3)cc2)CC1 | inactive
30 | COc1ccc(Nc2nccc(NCC(O)c3ccc(C(F)(F)F)cc3)n2)cc1 (stereo not given) | inactive
31 | CC(C)Cc1cn(-c2nc(-c3nc4ccccc4[nH]3)cs2)c2ccncc12 | inactive
32 | CC1=C(C(=O)Nc2cc3cn[nH]c3cc2F)C(c2cccc(O)c2F)CC(=O)N1 (stereo not given) | inactive
33 | O=C(Nc1ccccc1)c1ccc(N2CCC(COc3cccc(C(F)(F)F)c3)CC2)nc1 | inactive
34 | CN(C)c1nc2cc(-n3cnc4cc(-c5ccc(Cl)cc5)sc4c3=O)ccc2n1CCCN1CCCC1 | inactive
35 | O=C(NCC1CCC(C(=O)O)CC1)c1ccc(/C=C/C(=O)N2CCc3ccccc3C2c2ccc3c(c2)OCO3)cc1 (stereo not given) | inactive
36 | COc1ccc(CN(C)CCCOc2ccc(NC(=O)C=Cc3ccc(C(C)(C)C)cc3)cc2)cc1OC | inactive
37 | CC(C)CCCC(C)NC[C@@H](O)[C@H](Cc1ccccc1)NC(=O)c1cc(N2CCCC2=O)cc(N(c2ccccc2)S(C)(=O)=O)c1 (stereo not given in full) | inactive
38 | CC(C)CCNC(=O)C1Cc2c([nH]c3ccc(Br)cc23)C2(CCN(Cc3ccccc3)CC2)N1 (stereo not given) | inactive
39 | CN1CCN(c2ccnc3cc4ccccc4cc23)CC1 | inactive
40 | Cc1noc(C)c1-c1cccc(CNCc2cccc(-c3ccc(-c4nc5ccccc5[nH]4)s3)c2)c1 | inactive
